Screen size: about 52,000 compounds; about 1,700 (3.3%) were called active. The entries come from a sample that favours actives as a whole. A number with no mark means an inactive call. No stated cut-off is given here; in the data, active means survival mostly below about 52% (no sharp cut-off); inactive means mostly above about 56%.

This assay has as its system Wild type. Put plainly: growth inhibition of S. aureus wild type versus tarO mutant, primary screen, teichoic acid synthesis inhibitors, RN4220, OD600 (AID 463173). The conditions noted are these: S. aureus RN4220 wild type/DeltatarO growth, OD600, 18 h, hits give low values, screened at 18.75 µg/mL (by protocol).
Turning to `O=C(Nc1ccc(OC(F)(F)F)cc1)c1noc2c1CCCC2`, the survival is 86%. `Cc1ccc2c(CNCCc3ccccc3)c(C(=O)O)n(Cc3ccccc3C)c2c1`: the survival is 1% (active). To `O=C(NCC1CCCO1)c1ccc(NC(=O)c2ncn[nH]2)cc1` (stereo unspecified) belongs 98%; to `CC(C)(C)c1ccc(Cn2c(Cc3ccccc3)nc3ccccc32)cc1`, -1% (active); to `Fc1ccc(NCc2nnc3n2CCCCC3)cc1Cl`, 66%. To `CCc1ccccc1NC(=O)CSc1nnc(-c2ccccc2)c(-c2ccccc2)n1` belongs 69%. Next, `Cc1ccc(-c2n[nH]c3c2C(c2cccc(O)c2)N(c2ccc(C(=O)O)cc2)C3=O)cc1` (stereo unspecified): 98%; `Cc1ccc(-c2nc3ccccn3c2Nc2ccccc2C)s1`: 11% (active); `Cc1cccc(NC(=O)CSc2nnc(C)c(=O)[nH]2)c1`: 101%.

For `COc1ccc2c(c1)c1c(c(=O)n(-c3cccc(C)c3)c(=O)n1CC(=O)NCCC1=CCCCC1)n2C`, the survival was 74%. With `Cn1c(C(=O)NCc2ccc(Cl)cc2)cc2c(=O)n(C)c3ccccc3c21`, the survival is 120%.

On to `CCc1cccc(C)c1NC(=O)c1cc(C)nc2c1c(C)nn2-c1cccc(Cl)c1C`, for which the survival was 78%. To `CSc1nnc(-c2cc3ccccc3cc2O)n1C` belongs 111%.

On to `Cc1cccc(Cn2c(SCc3ccc(C(=O)NCc4ccccc4F)cc3)nc3ccncc32)c1`, for which the survival was 80%. To `O=C(COCc1cc(-c2cccs2)on1)Nc1ccc(OC(F)(F)F)cc1` belongs 124%; to `CCOC(=O)Cn1c(=O)n(CC2CCCO2)c2nc(-c3ccc(OCC)cc3)nc(C(N)=O)c21` (stereo unspecified), -4% (active); to `Cc1ccc2ncc(S(=O)(=O)c3ccccc3)c(N3CCCCC3C)c2c1` (stereo unspecified), 0% (active). As to `COc1cc2cc(CN(Cc3ccc4c(c3)OCO4)C(=O)NCc3ccccc3)c(=O)[nH]c2cc1OC`, the survival was 117%. In the case of `CCOc1ccccc1NC(=O)CC(c1ccc(F)cc1)N1Cc2ccccc2C1=O` (stereo unspecified), the survival was 80%. Next, `COC(=O)CSc1nc(-c2ccc(F)cc2)cc(C(F)(F)F)n1`: 123%. To `Cc1cc(C)cc(NC(=O)CSc2nccn2-c2ccccc2)c1` belongs 135%; to `COc1ccc(NC(=O)c2oc3ccccc3c2NC(=O)Cc2coc3ccc(C)cc23)cc1`, 85%; to `CCOC(=O)C1CCN(c2c(C(=O)c3ccc(OCC)cc3)cnc3ccc(OC)cc23)CC1`, 0% (active). As to `O=C(c1cnc2c(c1)COc1ccc(Cl)cc1-2)c1ccccc1O`, the survival was 131%. With `CCN(Cc1ccccc1)Cc1c(O)ccc2c(=O)c(-c3ccccc3Cl)coc12`, the survival is 73%.

As for `Cc1ccc2c(c1)c(=O)c(C(=O)c1ccncc1)cn2CC(=O)Nc1c(C)cccc1C`, the survival was 72%. To `COc1ccc(C)cc1NC(=O)Cn1c(=O)cc(C)c2c(C)nn(C)c21` belongs 68%. Next, `CCOC(=O)c1c(NC(=O)c2ccc(OC)cc2)sc2c1CCCCC2`: 7% (active); `CSc1ccc(CCNC(=O)c2cnn(-c3ccccc3)c2-n2cccc2)cc1`: 9% (active); `Cc1cc(C)n(-c2nnc(Nc3ccc(C(C)C)cc3)c3ccccc23)n1`: 74%. To `Cc1c(C(=O)N2CCC(C)CC2)c(S(=O)(=O)Nc2cccc(C(F)(F)F)c2)c(C)n1C` belongs 78%; to `CCOc1ccc(-c2c(C)nn3c(C)c(C(=O)NC(C)c4ccccc4)cnc23)cc1OCC` (stereo unspecified), 75%. For `COc1ccc(Cn2ccc3nc(C)c(C(=O)Nc4ccc(OC(F)(F)F)cc4)cc3c2=O)cc1`, the survival is 90%. To `CCCN(C(=O)c1c(C)oc2ncnc(N3CCOCC3)c12)c1ccc(Cl)c(Cl)c1` belongs 74%; to `COC(=O)c1ccc(NC(=O)CCn2cccn2)cc1`, 88%. As for `Cc1cn(C)c(CC(=O)NCc2cccc(Cl)c2)c1C(=O)O`, the survival is -3% (active).

With `COc1ccc(Nc2oc(/C=C/c3ccccc3OC)nc2C#N)cc1`, the survival was 86%.

Turning to `CCOc1ccc(OCC)c(NC(=O)c2cnn(-c3ccc(F)cc3)c2C2CCN(C(=O)OC(C)(C)C)CC2)c1`, the survival was 14% (active).

For the compound `COc1ccc(CCC(=O)NC2CC(=O)N(c3ccccc3)C2)cc1` (stereo unspecified), the survival was 131%. To `COc1ccc(N2CC(NC(=O)CCCc3ccccc3)CC2=O)cc1` (stereo unspecified) belongs 0% (active). As for `CCOc1ccc(CNC(=O)CS(=O)(=O)c2cccc3nsnc23)cc1`, the survival is 126%. Take `CCCCNC(=O)CN1CCN(c2ccc(NC(=O)c3ccc(OC)cc3)cc2C(=O)O)CC1`: the survival was 80%. Next, `CCOC(=O)c1c(NC(=O)CCCOc2ccc(C)cc2)sc2c1CCC(C)C2` (stereo unspecified): 2% (active); `COc1cccc(Nc2sc(C(=O)c3ccc(Cl)cc3)c(N)c2C(=O)NCc2ccc(C)cc2)c1`: 76%; `O=C1CC(c2ccccc2)Sc2ccccc2N1Cc1ccc(F)cc1` (stereo unspecified): 16% (active). To `CC(=O)c1ccc(N2CCN(C(=O)CCCn3c(=O)[nH]c4ccsc4c3=O)CC2)cc1` belongs 66%. On to `Cc1ccc(CNC(=O)c2ccc3c(c2)CCN3S(=O)(=O)c2ccccc2)cc1`, for which the survival was 84%. As to `Cn1c(-c2ccc3c(c2)OCO3)cnc1NCc1cc(Cl)ccc1O`, the survival is 112%. To `CCOc1ccc(CNC(=O)CCS(=O)(=O)c2cc3c4c(c2)CCN4C(=O)CC3)cc1` belongs 71%; to `Cc1ccc2ccc(C(Nc3ccccn3)c3ccccc3)c(O)c2n1` (stereo unspecified), 69%. Turning to `COc1ccc(N2CCN(C(=O)CCS(=O)(=O)c3cc4c(cc3Cl)NC(=O)CO4)CC2)cc1`, the survival is 85%.

In the case of `COc1ccc(-c2nnc(C3CCN(C(=O)c4ccccc4F)CC3)o2)cc1`, the survival was 85%. To `CCOc1ccccc1NC(=O)CN1C=NS(=O)(=O)c2ccccc21` belongs 59%; to `CC(C)CC(NC(=O)C1CCCCC1)C(=O)Nc1cccc(C(F)(F)F)c1` (stereo unspecified), 64%; to `CCc1ccccc1NC(c1nnc(-c2cccc(F)c2)o1)c1ccc(F)cc1Cl` (stereo unspecified), 86%. With `COc1ccccc1C(=O)Nc1ccc(-c2cc(C(F)(F)F)nn2-c2ccccc2)cc1`, the survival was 39%. Next, `Cc1ccc(S(=O)(=O)c2nc(-c3ccc(Cl)cc3)oc2N2CCCCCC2)cc1`: 30%.

On to `CCOc1ccc(CC(=O)NCCc2csc3nc(-c4ccccc4F)nn23)cc1`, for which the survival was 119%. Consider `COc1ccccc1OCc1ccc(C(=O)NCc2ccncc2)o1`, for which the survival was 116%. Next, `O=C(Nc1ccccc1C(F)(F)F)c1cc(-c2ccc3c(c2)OCCO3)on1`: 113%; `CC(C)c1ccc(S(=O)(=O)c2nnn3c2nc(N2CCCC2)c2sccc23)cc1`: 89%.

These data come from PubChem BioAssay AID463173 (ICCB-Longwood Screening Facility, Harvard Medical School, 2010).
